# Measured values published in PubChem BioAssay (NCI).
# About 83,000 compounds went through this panel and 20% of them were active in at least one assay; those are over-represented in the sample as a whole.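 Interpretation: 100, growth as untreated; towards 0, rising growth inhibition; 0, no net growth; 0 to -100, cell death. Compounds scoring below 10 were considered active.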 The source made the active and inactive calls.
# Test system: SNB-75 CNS
# Experiment: NCI-60 one-dose screen, 48 h (100 = growth as untreated, 0 = no growth, -100 = all killed)
# Conditions: 10 µM unless noted
row,SMILES,growth
1,Cc1ccc(-c2nc3ccccn3c2/C=C2/C(=O)Nc3cc(Cl)ccc32)cc1,61.8% (inactive)
2,CC(=O)[C@@H]1CC[C@]2(C(N)=O)CC[C@]3(C)[C@H](CC[C@@H]4[C@@]5(C)CCCNC(C)(C)[C@@H]5CC[C@]43C)[C@@H]12,80.4% (inactive)
3,CC(C)N1C(=O)S/C(=C2/SC(=O)N(C(C)C)C2=O)C1=O,64.8% (inactive)
4,NS(=O)(=O)c1ccc(CCN2C(=O)C3C(C2=O)C2(Cl)C(Cl)=C(Cl)C3(Cl)C2(Cl)Cl)cc1 (stereo not drawn),88% (inactive)
5,Nc1c(S(=O)(=O)O)cc2c3c(cccc13)C(=O)OC2=O,79.2% (inactive)
6,O=C(CCN1CCCC1)c1ccc([N+](=O)[O-])cc1,84% (inactive)
7,O=C1Nc2ccc(F)cc2/C1=C\c1c(-c2ccccc2)nc2ccccn12,61.6% (inactive)
8,O=Cc1ccc(-c2cn3ccnc3c(-c3ccc4ncn(Cc5ccccc5)c4c3)n2)cc1,78.6% (inactive)
9,N#C/C(=C\c1ccc(C(F)(F)F)cc1)c1cc2ccccc2[nH]1,89% (inactive)
10,O=C1c2cccc3c(-c4ccc5c(c4)ncn5C4CCCCC4)ccc(c23)C(=O)N1c1nc2ccccc2s1,75.2% (inactive)
11,Cc1cccc(-c2cn3ccnc3c(-c3ccc4ncn(Cc5ccccc5)c4c3)n2)c1,78.3% (inactive)
12,CCOC(=O)C1=C(CCl)NC(=O)NC1c1ccc2c(c1)OCO2 (stereo not drawn),77.6% (inactive)
13,CCCN1[C@@H]2CC[C@H]1/C(=C\c1ccc(OC)c(OC)c1)C(=O)/C2=C/c1ccc(OC)c(OC)c1,61.1% (inactive)
